Assay outcomes deposited in PubChem by National Center for Advancing Translational Sciences (NCATS).
Vaccinia Venus = qHTS for Stage-Specific Inhibitors of Vaccinia Orthopoxvirus: Venus Reporter Primary qHTS. hit rate 0.46% among 330,000. Potency, µM (doses to about 36.5 µM), usual class: inhibitors. Vaccinia virus Venus reporter expression, fluorescence; calls by dose curve; tested in A549 cells; note: nearly all actives have a fitted effect of over 30% in size
FMDV inh = High Throughput Screening for Foot and Mouth Disease Virus Antivirals; hit rate 1.2% among 410,000; Potency, µM (top dose mostly 57.9 µM), hits mostly inhibitors; FMDV antiviral cell-based qHTS; calls by dose curve; tested in HEK293T cells; note: read-out not given here; nearly all actives have a fitted effect of over 45% in size
Lassa entry inh = qHTS for Inhibitors of binding or entry into cells for Lassa Virus; hit rate 1.2% among 300,000; Lassa virus pseudotype entry inhibition, cell reporter; Potency, µM (doses to about 37.9 µM), most hits filed as inhibitors; AID 540256, 2011; calls by dose curve; tested in HEK293 cells; note: nearly all actives have a fitted effect of over 50% in size
VACV mCherry inh = qHTS for Stage-Specific Inhibitors of Vaccinia Orthopoxvirus: mCherry Reporter Primary qHTS; Vaccinia virus mCherry reporter infection, fluorescence; Potency, µM (highest dose often 36.5 µM), usual class: inhibitors; hit rate 0.63% among 310,000; calls by dose curve; tested in A549 cells; note: nearly all actives have a fitted effect of over 35% in size
Marburg entry inh = qHTS for inhibitors of binding or entry into cells for Marburg Virus. Marburg virus pseudotyped entry inhibition, cell reporter. Potency, µM (top dose mostly 37.8 µM), usual class: inhibitors. hit rate 1.8% among 300,000. AID 540276, 2011; calls by dose curve; tested in HEK293 cells
HCMV antiviral = qHTS Assay for inhibitors of the human cytomegalovirus (HCMV). HFF cells, HCMV-luciferase reporter, 72 h; stronger effect = lower value. activity change, negative = inhibition, % at 57.5 µM. hit rate 4.5% among 410,000; in the data active = activity change below about -60%; inconclusive = no clear call, values can overlap the other calls; inactive = above about -39%
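Compounds were evaluated in HFFs infected with an HCMV luciferase reporter virus (MOI 1 PFU/cell). Luciferase in lysates collected 72 h post infection served as the replication measure.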
Each line names hits and unclear results; the compound was inactive in the other large screens. The list is not random: actives were taken first. Their share in the collection is about 6.5%.

COC(=O)C1=C(C(=O)OC)[C@@H]2N(Cc3ccccc3)c3ccccc3[C@@]23C[C@@H](C(=O)OC)N(C(=O)c2ccc(Br)cc2)C3=N1	Vaccinia Venus 10µM, FMDV inh inconclusive, VACV mCherry inh inconclusive (no result: Lassa entry inh, Marburg entry inh, HCMV antiviral)
CCN(CC)C(=O)c1sc2c(c1C)c(=O)n(CCc1ccccc1)c(=O)n2Cc1cccc(Cl)c1	FMDV inh inconclusive, Lassa entry inh 6.3µM, HCMV antiviral inconclusive (no result: Marburg entry inh)
CCOc1ccc(Nc2cc(C)nc3c(C)cccc23)cc1	Marburg entry inh 0.891µM, HCMV antiviral -76.3
OCCN1CCN(Cc2ccc3c(c2)CN(Cc2cccc4ncccc24)CCO3)CC1	none (no result: Lassa entry inh, Marburg entry inh, HCMV antiviral)
COc1ccccc1CNc1nc2c(S(=O)(=O)c3ccccc3)nnn2c2ccc(Cl)cc12	Vaccinia Venus inconclusive, VACV mCherry inh inconclusive (no result: Lassa entry inh)
COC(=O)c1ccccc1-c1ccc(/C=N/NC(=O)c2cc3ccccc3o2)o1	none
O=C(CCl)N(O)c1ccc(C=Cc2ccccc2)cc1	Lassa entry inh 8.91µM, Marburg entry inh inconclusive
CC(=O)Nc1ccc2c(c1)Cc1cc(N3C(=O)C=CC3=O)ccc1-2	Lassa entry inh inconclusive, Marburg entry inh inconclusive, HCMV antiviral -66
CSC1=NC(C)(C)C=C(/C=C/c2c(Cl)cccc2Cl)N1	none
CCc1nc(-c2ccc(OC)c(OC)c2)cc2cc(OC)c(OC)cc12	none
O=C1CC2OCC=C3CN4CCC56c7ccccc7N1C5C2C3CC46 (configuration not stated)	none (no result: Vaccinia Venus, Lassa entry inh, VACV mCherry inh, Marburg entry inh, HCMV antiviral)
CCOC(=O)c1c(NC(=O)c2ccc(-n3cnnn3)cc2)sc2c1CCCC2	Lassa entry inh 15.8µM, Marburg entry inh inconclusive (no result: HCMV antiviral)
CC(C)(C)c1ccc(C(=O)Nc2sc3c(c2C(=O)O)CCC3)cc1	Lassa entry inh inconclusive, Marburg entry inh 3.16µM, HCMV antiviral -76.0
COc1ccc(Cl)cc1Nc1cc(C)nc2ccccc12	FMDV inh inconclusive, HCMV antiviral -86.8 (no result: Vaccinia Venus, Lassa entry inh, VACV mCherry inh, Marburg entry inh)
COc1cccc(/C=N/Nc2nc3ccccc3[nH]2)c1O	HCMV antiviral -99 (no result: Vaccinia Venus, Lassa entry inh, VACV mCherry inh, Marburg entry inh)
Cc1ccc(-n2cccn2)c(CN2CCCC(C(=O)c3ccc4c(c3)OCO4)C2)c1 (configuration not stated)	Lassa entry inh inconclusive, Marburg entry inh 10µM, HCMV antiviral -73
O=C(/C=C/Nc1ccc(Nc2ccccc2)cc1)c1cccs1	Lassa entry inh inconclusive, VACV mCherry inh inconclusive
O=C(N(CC1CCCCC1)C1=NCCCC1)C12CC3CC(CC(C3)C1)C2	none (no result: Vaccinia Venus, FMDV inh, Lassa entry inh, VACV mCherry inh, HCMV antiviral)
Cc1cc(N/C=C/C(=O)c2cccs2)ccc1F	HCMV antiviral -101 (no result: Vaccinia Venus, Lassa entry inh, VACV mCherry inh, Marburg entry inh)
Cc1ccc(Sc2ncccc2[N+](=O)[O-])cc1	Lassa entry inh inconclusive, VACV mCherry inh inconclusive
CC12CC3CC(C)(C1)CC(N)(C3)C2	Lassa entry inh inconclusive, Marburg entry inh 12.6µM, HCMV antiviral inconclusive
COc1cccc(/C=N/Nc2nc3ccccc3n3cnnc23)c1O	Vaccinia Venus inconclusive, Lassa entry inh inconclusive, VACV mCherry inh 4.5µM, Marburg entry inh 8.9µM, HCMV antiviral -103
N#CC(c1ccc(Cl)nn1)c1ccccc1Cl (configuration not stated)	HCMV antiviral -63 (no result: VACV mCherry inh)
O=C(N/N=C/c1cccnc1)c1cc(-c2ccccc2)nc2ccccc12	Marburg entry inh 4µM
O=C(O)CSc1nc2c(c(C(F)(F)F)n1)CCc1ccccc1-2	Marburg entry inh inconclusive
CCc1ccc(CNC(=O)C(CC)n2ccc3cc(S(=O)(=O)N4CCCCC4)ccc32)cc1 (configuration not stated)	none (no result: Marburg entry inh)
CCOc1cccc2sc(N(Cc3cccnc3)C(=O)C3CCCCC3)nc12	HCMV antiviral active (no result: Marburg entry inh)
Cc1ccccc1NC(=O)Cn1cc(C(=O)c2ccco2)c2ccccc21	none
CCCC(=O)N1CC2(CCN(C)CC2)c2c(n(C)c3cc(OC)ccc23)[C@H]1CO	none (no result: Vaccinia Venus, FMDV inh, Lassa entry inh, VACV mCherry inh, Marburg entry inh)
CN1C2CCC1CC(OC(c1ccccc1)c1ccccc1N)C2 (configuration not stated)	Lassa entry inh inconclusive, Marburg entry inh 17.8µM
O=C(Nc1ccc(F)cc1)C1CCN(c2ncnc3c2nc2n3CCCCC2)CC1	none (no result: Vaccinia Venus, Lassa entry inh, VACV mCherry inh, Marburg entry inh)
Cc1ccc(/C=N/NC(=O)c2ccc3nc[nH]c3c2)o1	HCMV antiviral -60
COc1cc(CN(C(=O)c2ccc(C)cc2)c2ccccn2)cc(OC)c1OC	Marburg entry inh inconclusive
COC(=O)c1ccccc1-c1c2ccc(=N)cc-2oc2cc(N)ccc12	Lassa entry inh 7.9µM, Marburg entry inh inconclusive, HCMV antiviral -97 (no result: Vaccinia Venus)
